Source: PubChem
D3 antag = qHTS of D3 Dopamine Receptor Antagonist: qHTS. D(3) dopamine receptor (Homo sapiens), P35462. AID 652054, 2013. max response, negative = inhibition, %. D3R cells, DiscoveRx beta-arrestin luminescence, antagonist mode; hits give low values. 360,000 tested, 2.5% active; in the data active means max response below about -50%; inconclusive means no clear call, values can overlap the other calls
Target sequence (P35462 whole entry, looked up): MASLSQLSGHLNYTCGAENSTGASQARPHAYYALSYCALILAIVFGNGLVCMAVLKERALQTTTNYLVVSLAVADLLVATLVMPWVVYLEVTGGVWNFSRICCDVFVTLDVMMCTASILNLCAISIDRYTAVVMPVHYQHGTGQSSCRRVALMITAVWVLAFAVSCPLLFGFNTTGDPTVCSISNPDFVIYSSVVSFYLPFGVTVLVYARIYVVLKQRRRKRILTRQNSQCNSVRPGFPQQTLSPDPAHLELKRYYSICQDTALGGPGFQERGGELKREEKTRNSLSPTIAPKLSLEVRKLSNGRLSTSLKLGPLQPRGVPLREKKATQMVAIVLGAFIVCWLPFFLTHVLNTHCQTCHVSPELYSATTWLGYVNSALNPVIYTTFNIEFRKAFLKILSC
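Cells plated overnight at 1500 cells/well, then exposed to library compounds with dopamine controls for 90 minutes at 37 degrees C. DiscoveRx reagent added for 30–60 minutes at room temperature; luminescence read, quantitative HTS format.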
D3 ag = qHTS of D3 Dopamine Receptor Agonist: qHTS. AID 652048, 2013. D3R DiscoveRx beta-arrestin cells, luminescence, 90 min. max activation, %. 410,000 tested, 0.58% active; in the data active means max activation above about 30%
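Cells at 1500/well, incubated overnight, then treated with pinned compounds (dopamine as control) for 90 min at 37 degrees C. DiscoveRx reagent added for 30 - 60 minutes at room temperature; luminescence read.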
ERG Ets-DNA blk = qHTS for Small Molecule Inhibitors of the ERG Ets/DNA interaction; Transcriptional regulator ERG (Homo sapiens), P11308; fluorescence polarization, His-ERG Ets domain / labelled DNA; Potency, µM (highest dose often 76.9 µM), most hits filed as inhibitors; 370,000 tested, 0.028% active; active means well fitted inhibition curve with a large enough effect in the polarisation, with a control signal flat; inconclusive means small, poorly fitted or top-dose-only effect, or effect the other way, or a change in a side signal; inactive means no such curve, though single readings can be large or run the other way; the % refers to the polarisation;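 further: polarization taken with two DNA probes labelled with fluorescein and Texas red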
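His-tagged ERG Ets domain (1 uM in the protein solution; 300mM KCl, 50mM Tris-HCl, 1mM EDTA, 1mM DTT, pH 7.5) received compound, then a probe mix of 5 nM fluorescein-DNA and 100nM Texas-615-DNA. Fluorescence polarization was read for both dyes.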
D1 antagonist = Antagonist of Human D 1 Dopamine Receptor: qHTS; D(1A) dopamine receptor (Homo sapiens), P21728; HEK293 TREx D1 cells, calcium flux, dopamine EC80; hits give low values; activity change, negative = inhibition, % at 10 µM; 360,000 tested, 3.2% active; AID 504652, 2011; in the data active means activity change below about -30%
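Using tetracycline-induced force-coupled D1 Hek293 cells and a calcium dye, signals were followed for 180 s after compound, then for 180 s after EC80 dopamine, to detect inhibitors.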
D1 PAM = Potentiators of Human D1 Dopamine Receptor: qHTS; D(1A) dopamine receptor (Homo sapiens), P21728; HEK293 TREx D1 cells, calcium flux, dopamine EC20 potentiation; potentiation, % at 10 µM; 360,000 tested, 0.036% active; in the data active means potentiation above about 30%
D1 agonist = Allosteric Agonists of the Human D1 Dopamine Receptor: qHTS. 360,000 tested, 1% active. activation, % at 2 µM. HEK293 T-REx D1 cells, calcium flux, agonist mode. D(1A) dopamine receptor (Homo sapiens), P21728; in the data active means activation above about 30%
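Tetracycline-induced HEK293 TREx D1 cells, force-coupled to calcium signalling, were dye-loaded with a no-wash calcium kit. Compound was pin-added after a 10 s baseline. Fluorescence was read kinetically at 1 cycle/s for 180 s, with calcium rises flagged as agonism.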
Of the large screens only hits and unclear results are named; the others gave an inactive call. In the library only some 6.1% were active in any assay of this set; here they are far more common.

O=C(NCC1CCCO1)c1ccc(CS(=O)(=O)c2ccc(Cl)cc2)o1 (stereo unspecified)	none (no result: D1 antagonist)
CCN(CC)c1ccc2cc(-c3nc(-c4cccs4)no3)c(=O)oc2c1	D1 agonist 278 (no result: D3 antag)
COc1ccc(OC)c(/C=C2\NC(=O)NC2=O)c1	none
O=C(NCc1ccc2c(c1)OCO2)c1ccc(N2CCCCCC2)c([N+](=O)[O-])c1	D3 antag -60
O=Cc1cn(CC(=O)N2CCCc3ccccc32)c2ccccc12	D3 antag -56.5
Cc1nc2scc(C)n2c(=O)c1S(=O)(=O)N1CCN(c2ccc([N+](=O)[O-])cc2)CC1	D1 antagonist -53
CC1CCN(CCn2c(=S)[nH]c3cc4c(cc3c2=O)OCO4)CC1	D3 antag inconclusive
Cn1c(Cn2nnc3ccccc32)nnc1SCC(=O)N1c2ccccc2Sc2ccccc21	D3 antag -54.9
COc1ccc(-n2c(/C=C/c3cccc4ccccc34)nc3ccccc3c2=O)cc1OC	none (no result: D3 antag)
COc1ccc(-c2[nH][nH]c(=O)c2NC(=O)c2ccccc2Br)cc1	D3 antag -53.4 (no result: ERG Ets-DNA blk, D1 antagonist, D1 PAM, D1 agonist)
N#CC1=C(N)NC(=S)C(C(N)=O)C1c1ccccc1F (stereo unspecified)	none
COc1cc(/C=C/c2nc3cc(Cl)ccc3c(=O)n2-c2ccc(C)cc2C)cc(OC)c1OC	D1 antagonist -44 (no result: D3 antag)
CCOC(=O)N1CCN(C(=O)c2c[nH]c3ccc(S(=O)(=O)N(C)c4ccccc4C)cc3c2=O)CC1	D1 antagonist -34
COc1ccc(Nc2cc(C(=O)NCCCN(C)C3CCCCC3)c3ccccc3n2)cc1	D1 antagonist -41, D1 agonist 65 (no result: D3 antag)
CC(C)COc1ccc(C(=O)Nc2ccc(NC(=O)c3ccco3)cc2)cc1	D1 antagonist -35
OCc1ccccc1OCCOc1ccc(Cl)c2cccnc12	none
C(=C\c1ccccc1)/CN1CCN(C(CCc2ccccc2)c2nnnn2-c2ccc3c(c2)OCCO3)CC1 (stereo unspecified)	D3 antag -110 (no result: ERG Ets-DNA blk, D1 antagonist, D1 PAM, D1 agonist)
O=C(Nc1ccc2c(c1)OCCO2)C1CCN(S(=O)(=O)c2ccc3c(c2)OCCO3)CC1	none
O=S(=O)(c1ccc(F)c(F)c1)N1CCCCCCC1	none (no result: ERG Ets-DNA blk, D1 antagonist, D1 PAM, D1 agonist)
CC(=O)N[C@@H](Cc1ccc(O)cc1)C(=O)O	none (no result: D3 antag, ERG Ets-DNA blk, D1 antagonist, D1 PAM, D1 agonist)
CC1CCc2nc(NC(=O)CN3CCOCC3)sc2C1 (stereo unspecified)	D1 antagonist -34.0
COCC(C)N1CCC(Oc2cccc(C(=O)NCCc3ccccc3)c2)CC1 (stereo unspecified)	D1 antagonist -39
N#Cc1ccsc1NC(=O)c1ccc(Cl)c([N+](=O)[O-])c1	D1 antagonist -38, D1 agonist 39
O=C(C[n+]1cc(-c2ccc(Cl)c(Cl)c2)n2c1CCC2)OCc1ccccc1	none
Cc1nn(-c2cccc(C(F)(F)F)c2)c(Cl)c1/C=N/n1cnnc1	none
Cc1ccc(-c2cc(C(=O)N3CCCCC3)c3ccccc3n2)cc1C	D1 agonist 35
O=C(C(=O)c1ccc(O)cc1)c1ccccc1	none
COc1cccc(C(=O)Nc2ccc(N3CCN(Cc4ccccc4)CC3)cc2)c1	D3 antag inconclusive
C=CCC[C@@H](Cc1ccc(F)cc1)C(=O)OC[C@H](Cc1c[nH]c2ccccc12)NC(=O)[C@@H](CC=C)CC(=O)N[C@H](CO)Cc1ccccc1	D3 ag 31 (no result: D1 antagonist, D1 PAM, D1 agonist)
COC(=O)C1CCCCN1C(=O)c1cc(COc2cccc3cnccc23)on1 (stereo unspecified)	D1 antagonist -43 (no result: D3 antag, D3 ag, ERG Ets-DNA blk)
O=C(OCc1csc(-c2ccccc2)n1)C1=NN(c2ccccc2)C(=O)CC1	D1 antagonist -35.9
CNC(=O)CSc1nnc(C(C)C)n1C	none
Cc1ccc(C)c(S(=O)(=O)N2CCN(C(=O)c3ccc(-n4cncn4)c([N+](=O)[O-])c3)CC2)c1	none
C[C@@H](C(=O)Nc1ccc(OC(F)F)c(Cl)c1)N1C(=O)C2CC=CCC2C1=O (stereo partly specified)	none (no result: D1 antagonist, D1 PAM, D1 agonist)
Cc1ccc(NC(=O)C2(C)CCN2C(=O)C2CCCCC2)cc1C (stereo unspecified)	none (no result: ERG Ets-DNA blk, D1 antagonist, D1 PAM, D1 agonist)
CCN(CC)CCSc1nnc2c3cc(F)ccc3n(C)c2n1	none (no result: D3 antag)
